From PubChem BioAssay
C diff HTS = inhibitors of Clostridium difficile growth; actives 0.25% (n = 86,000); Clostridium difficile clinical isolate growth, OD600, 24 h; hits give low values; AID 1259249; growth activity, negative = inhibition, % at 16 µg/mL (by protocol);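 active = mean growth activity at or below -80% and every replicate also at or below -80%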
T cruzi growth = T. cruzi proliferation inhibition | actives 5.9% (n = 77,000) | T. cruzi beta-gal in NIH3T3, GalScreen luminescence, 90 h | inhibition, % at 8.34 µM;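 active = mean inhibition above about 93%, with at least 55% of replicates each passing it, limit read from the data, passing the limit was not always enough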
Pf Dd2 growth = inhibitors of Plasmodium falciparum Dd2 growth; P. falciparum Dd2 growth, SYBR Green, 72 h; hits give low values; activity change, % at 10 µM; actives 2.3% (n = 94,000); in the data active = activity change below about -80%
Numbers stand for hits; – = inactive; · = no result given; ! = not active in a repeat. Shown are actives, neighbours in structure and some others; about 6.7% of the full set was active somewhere.

SMILES	C diff HTS	T cruzi growth	Pf Dd2 growth
COc1ccc(S(=O)(=O)N(C)C[C@@H]2OCCCC[C@@H](C)Oc3ccc(NC(=O)Nc4cccc5ccccc45)cc3C(=O)N([C@@H](C)CO)C[C@@H]2C)cc1	–	–	-83.4
C[C@H]1CN([C@@H](C)CO)C(=O)CCCn2nncc2CO[C@@H]1CN(C)C(=O)Nc1ccc(N2CCCCC2)cc1	–	–	-90!
C[C@@H]1CN([C@@H](C)CO)C(=O)c2c(c3ccccc3n2C)-c2ccccc2CO[C@@H]1CN(C)Cc1ccc(Cl)c(Cl)c1	–	·	-87
C[C@@H]1CCCCO[C@@H](CN(C)S(=O)(=O)c2ccc(Cl)cc2)[C@@H](C)CN([C@H](C)CO)C(=O)c2cc(NS(=O)(=O)c3ccccc3)ccc2O1	–	–	–
COc1ccc(-c2ccc3c(c2)O[C@H](CN(C)Cc2cccnc2)[C@H](C)CN([C@H](C)CO)S3(=O)=O)cc1	–	·	–
C[C@@H](O)C#Cc1ccc([C@@H]2[C@H]3CN(S(=O)(=O)Cc4ccccc4)CCCCN3[C@H]2CO)cc1	–	–	–
CCCN(C)C[C@H]1OCCCC[C@H](C)Oc2ccc(NC(=O)CCCN(C)C)cc2C(=O)N([C@H](C)CO)C[C@@H]1C	–	–	–
COc1ccc2c3c([nH]c2c1)[C@@H](CO)N(Cc1ccccc1F)CC31CN(C)C1	–	·	–
CCNC(=O)C[C@H]1CC[C@@H]2[C@H](COC[C@H](O)CN2C(=O)Nc2ccc(C(F)(F)F)cc2)O1	-88.4	–	–
CCC(=O)N(C)C[C@@H]1Oc2cc(C#CCC3CCCC3)ccc2S(=O)(=O)N([C@H](C)CO)C[C@H]1C	–	–	–
C/C=C/c1ccc(C2[C@@H]3CN(Cc4ccc5c(c4)OCO5)C[C@H]2N3)cc1 (stereo partly specified)	–	·	-94!
O=C(N[C@H]1CC[C@@H](CCNS(=O)(=O)c2ccc(Cl)cc2)O[C@H]1CO)c1ccccn1	·	–	–
CN1C(=O)c2cc(NC(=O)c3ccc(F)c(F)c3)ccc2OC[C@H]2O[C@@H](CC(=O)N[C@H]3CCN(Cc4ccccc4)C3)CC[C@@H]21	–	–	·
OC[C@@H]1CC[C@@H]2O[C@H](CCc3ccc(C#Cc4ccccc4)cc3)[C@H](n3cc(-c4ccccc4)nn3)C[C@@H]2O1	–	·	-83.8
CO[C@H]1CN(C)C(=O)c2ccc(NS(=O)(=O)CC(F)(F)F)cc2OC[C@H](C)N(C)C[C@@H]1C	–	·	-87
CCC(=O)Nc1ccc2c(c1)C(=O)N(C)[C@H]1CC[C@@H](CC(=O)NCC3CC3)O[C@H]1CO2	–	–	–
Cc1ccccc1S(=O)(=O)N(C)C[C@H]1OCc2ccccc2-c2ccccc2C(=O)N([C@@H](C)CO)C[C@H]1C	–	–	-87
C[C@@H]1CN([C@@H](C)CO)S(=O)(=O)c2ccc(C#Cc3cccc(F)c3)cc2O[C@H]1CN(C)C(=O)NC1CCCCC1	–	·	–
C[C@@H]1CN([C@H](C)CO)C(=O)c2cc(NC(=O)Nc3ccc(F)cc3)ccc2O[C@@H](C)CCCCO[C@H]1CN(C)S(=O)(=O)c1ccc(Cl)cc1	–	–	–
C[C@H](C(=O)N(C)C[C@@H]1OCc2ccccc2-c2c(n(C)c3ccccc23)C(=O)N([C@@H](C)CO)C[C@@H]1C)c1ccccc1	–	·	-83
CC(=O)NC[C@@H]1[C@@H](c2ccc(-c3cccnc3)cc2)[C@@H](CO)N1C(=O)CC1CC1	–	·	–
COc1cccc(C(=O)Nc2ccc3c(c2)C(=O)N(C)C[C@H](OC)[C@@H](C)CN(CCc2ccccc2)[C@@H](C)CO3)c1	·	–	–
C[C@@H]1CN([C@@H](C)CO)S(=O)(=O)c2ccc(C#Cc3ccc(F)cc3)cc2O[C@H]1CN(C)C	–	–	–
C[C@@H]1CCCCO[C@@H](CN(C)S(=O)(=O)c2ccc(Cl)cc2)[C@H](C)CN([C@H](C)CO)C(=O)c2cc(NC(=O)Nc3ccc(F)cc3)ccc2O1	–	–	-81.1
CCCC#Cc1ccc2c(c1)O[C@H](CN(C)S(C)(=O)=O)[C@@H](C)CN([C@@H](C)CO)S2(=O)=O	–	–	–
SMILES	C diff HTS	T cruzi growth	Pf Dd2 growth
CN1c2ccc(C3=CCCCC3)cc2[C@H]2[C@H](CCN2C(=O)C2CC2)[C@@H]1CO	–	·	-88.5
C[C@@H]1CN([C@@H](C)CO)C(=O)c2c(c3ccccc3n2C)-c2ccccc2CO[C@H]1CN(C)Cc1ccc(O)cc1	–	·	–
C[C@H]1CN([C@@H](C)CO)C(=O)c2cccc(NC(=O)c3ccc(-c4nccs4)cc3)c2O[C@H]1CN(C)C	–	·	–
CO[C@@H]1CN(C)C(=O)c2cc(NC(=O)c3nc4ccccc4s3)ccc2OC[C@@H](C)N(Cc2ccncc2)C[C@H]1C	–	–	-86.8
COc1ccc(S(=O)(=O)Nc2ccc3c(c2)C(=O)N([C@H](C)CO)C[C@@H](C)[C@H](CN(C)Cc2ccccc2)OCCCC[C@H](C)O3)cc1	–	–	–
C[C@H]1CN([C@@H](C)CO)C(=O)c2cc(-c3cccc(F)c3)cnc2O[C@H]1CN(C)C(=O)C1CC1	·	–	–
C[C@@H]1CN([C@H](C)CO)C(=O)c2cccc(NC(=O)c3ccc(-c4nccs4)cc3)c2O[C@H]1CN(C)Cc1ccc(-c2ccccc2)cc1	–	–	-82
Cc1noc(C)c1S(=O)(=O)Nc1ccc2c(c1)C(=O)N([C@@H](C)CO)C[C@@H](C)[C@H](CN(C)S(=O)(=O)c1ccc(F)cc1)O2	–	–	-85
Cc1cc(C(=O)Nc2cccc3c2O[C@@H](CN(C)Cc2ccc(C(=O)Nc4ccccc4N)cc2)[C@H](C)CN([C@H](C)CO)C3=O)n(C)n1	–	–	-92.4
C[C@@H]1CN([C@H](C)CO)C(=O)c2cc(NC(=O)CCC(F)(F)F)ccc2O[C@@H]1CN(C)Cc1ccc(C(=O)Nc2ccccc2N)cc1	·	–	–
COc1ccc2c3c(n(C)c2c1)[C@@H](CO)N(C(=O)Nc1ccc(F)cc1)CC31CCN(C(=O)c2ccccc2F)CC1	–	·	-84.5
CCCNC(=O)N1CC2(CCN(Cc3cccnc3)CC2)c2c(n(C)c3cc(OC)ccc23)[C@@H]1CO	–	·	–
C[C@H](CO)N1C[C@H](C)[C@H](CN(C)C(=O)Nc2ccc(F)cc2)Oc2ncc(C#CC3CC3)cc2C1=O	–	–	–
C[C@@H]1CCCCO[C@@H](CN(C)Cc2ccncc2)[C@@H](C)CN([C@H](C)CO)C(=O)c2cc(NC(=O)CCC(F)(F)F)ccc2O1	–	–	–
COc1ccc(S(=O)(=O)N(C)C[C@@H]2Oc3ccc(NS(=O)(=O)c4cccs4)cc3CC(=O)N([C@H](C)CO)C[C@@H]2C)cc1	–	–	–
CN(C)C(=O)C[C@H]1C[C@H]2c3cc(NC(=O)c4ccc5c(c4)OCO5)ccc3O[C@H]2[C@H](CO)O1	–	–	–
O=S(=O)(c1ccccc1F)N1CCCCN2[C@H](CO)[C@@H](c3ccc(-c4ccncc4)cc3)[C@H]2C1	–	–	–
O=C(C[C@@H]1CC[C@H]2[C@@H](COC[C@H](O)CN2Cc2ccc(Oc3ccccc3)cc2)O1)N1CCOCC1	·	–	–
CCCNC(=O)C[C@@H]1CC[C@@H]2[C@H](COC[C@H](O)CN2C(=O)Nc2ccc(Cl)c(Cl)c2)O1	-102!	–	–
C[C@@H](NC(=O)C[C@@H]1C=C[C@H](NC(=O)C2CCOCC2)[C@H](CO)O1)c1ccccc1	–	–	–
COc1ccccc1S(=O)(=O)N[C@H]1CC[C@@H](CCNC(=O)C2CCCC2)O[C@H]1CO	–	·	–
CCCN(C)C[C@H]1Oc2ncc(C#Cc3ccc(OC)cc3)cc2C(=O)N([C@H](C)CO)C[C@H]1C	–	·	-84.0
CO[C@H]1CC[C@H]2CCN(C)C(=O)[C@@H](C)[C@H](OC)CN(C)C(=O)c3cccc(C#N)c3OC[C@@H]1O2	·	–	–
